# The full list was thinned out, with hits kept by preference.
# TDP1 cell CPT: qHTS for Inhibitors of human tyrosyl-DNA phosphodiesterase 1 (TDP1): qHTS in cells in presence of CPT. chicken DT40 Tdp1-/-;hTDP1 cells + 20 nM CPT, ATP luminescence, 48 h. Potency, µM (highest dose often 46.2 µM), inactives show top-dose activity change, negative = growth inhibition, hits mostly inhibitors. 420,000 tested, 12% active. AID 686979, 2013; also: potency is read from the fitted curve at half-maximal effect; nearly all actives have a fitted effect of over 55% in size
#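 Chicken DT40 Tdp1-/- cells complemented with human TDP1, 400 cells/well, exposed to compounds plus 20 nM camptothecin for at least 48 h at 37 C; viability read as ATP content by CellTiter-Glo luminescence.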
# HT1080NT lethal: qHTS for induction of synthetic lethality in tumor cells producing 2HG: qHTS for the HT-1080-NT fibrosarcoma cell line | HT-1080-NT fibrosarcoma viability, CellTiter-Glo ATP luminescence, 48 h | Potency, µM (highest dose often 46.1 µM), inactives show at the top dose activity, negative = less viability, usual class: cytotoxic | 360,000 tested, 1.6% active | AID 686970, 2013;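 also: NT is the 2HG producing partner of a matched IDH1 knockdown line; potency is read from the fitted curve at half-maximal effect; 0% = DMSO-treated cells and -100% = media-only wells without cells; nearly all actives have a fitted effect of over 55% in size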
#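 HT-1080-NT; 750 cells/well; 5% FBS RPMI; 48 h compound, 37 degrees C; CellTiter-Glo luminescence; curve fitting and curve-class assignment.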
# HT1080 IDH1KD tx: qHTS for induction of synthetic lethality in tumor cells producing 2HG: qHTS for the HT-1080-IDH1KD cell line. 360,000 tested, 2% active. HT-1080 IDH1 knockdown viability, ATP luminescence, 48 h. Potency, µM (top dose mostly 46.1 µM), without a hit: at the highest dose activity, negative = toxicity, actives largely listed as cytotoxic;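 also: potency is read from the fitted curve at half-maximal effect; 0% = DMSO wells and -100% = cell-free medium wells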
#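 IDH1KD HT-1080 cells, 750/well, RPMI + 5% FBS; compound pinned after 2 h settling; 48 h, 37 °C; CellTiter-Glo luminescence; % activity normalised to DMSO and no-cell wells; curves fitted, classed by r2 and efficacy.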
# TDP1 cell noCPT: qHTS for Inhibitors of human tyrosyl-DNA phosphodiesterase 1 (TDP1): qHTS in cells in absence of CPT; DT40 Tdp1-/- hTDP1 cells, no CPT, ATP luminescence, 48 h; Potency, µM (doses to about 46.2 µM), without a hit: at the top dose activity change, negative = growth inhibition, hits mostly inhibitors; 420,000 tested, 15% active; also: potency is read from the fitted curve at half-maximal effect; nearly all actives have a fitted effect of over 55% in size
#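 Seeded 400 DT40-hTDP1 cells/well (vehicle DMSO, no 20 nM CPT); pinned compounds; ≥48 hr at 37 °C; CellTiter-Glo luminescence as viability measure.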
# 12-LOX inh: Primary qHTS assay for inhibitors of human arachidonate 12S-lipoxygenase (ALOX12): Round 2; 580,000 tested, 1.1% active; AID 1671190, 2021; Potency, µM (series often up to 108 µM), for the others: top-dose activity change, negative = inhibition, usual class: inhibitors; Polyunsaturated fatty acid lipoxygenase ALOX12 (Homo sapiens), P18054; purified 12hLO, xylenol orange hydroperoxide absorbance; also: potency is read from the fitted curve at half-maximal effect
# Target sequence (P18054 whole entry, looked up): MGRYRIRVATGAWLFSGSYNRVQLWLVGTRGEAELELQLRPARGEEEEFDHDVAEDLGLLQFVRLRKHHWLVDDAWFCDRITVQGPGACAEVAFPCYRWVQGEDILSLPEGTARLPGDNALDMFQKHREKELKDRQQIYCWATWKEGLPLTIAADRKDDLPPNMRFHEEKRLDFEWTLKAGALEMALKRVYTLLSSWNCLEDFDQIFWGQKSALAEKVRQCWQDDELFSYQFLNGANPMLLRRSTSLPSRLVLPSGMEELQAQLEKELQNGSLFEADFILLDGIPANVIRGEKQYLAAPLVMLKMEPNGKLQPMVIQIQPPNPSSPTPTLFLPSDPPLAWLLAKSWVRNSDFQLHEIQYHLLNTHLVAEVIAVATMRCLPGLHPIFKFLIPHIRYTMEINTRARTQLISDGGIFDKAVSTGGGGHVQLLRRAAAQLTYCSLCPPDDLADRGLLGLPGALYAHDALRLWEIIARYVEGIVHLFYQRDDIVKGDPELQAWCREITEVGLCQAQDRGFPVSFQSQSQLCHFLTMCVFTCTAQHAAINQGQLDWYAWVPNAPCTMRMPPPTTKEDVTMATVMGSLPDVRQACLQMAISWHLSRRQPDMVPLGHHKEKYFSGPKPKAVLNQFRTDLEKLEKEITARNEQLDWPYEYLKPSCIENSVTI
#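 Purified human 12hLO (150 nM final) in 25 mM Hepes, 0.01% Triton X-100, pH 7.0 was preincubated 15 min at room temperature with compound. Then 40 uM arachidonic acid was added, 30 min. Hydroperoxide was read by Fe-XO absorbance ratio 573/405 nm.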
# IL-1B inflam inh: qHTS for Inhibitors of Inflammasome Signaling: IL-1-beta AlphaLISA Primary Screen; activity change, % at 57.5 µM; THP-1 LPS/ATP IL-1B secretion, AlphaLISA, 16 h; active compounds read low; AID 743279, 2014; 360,000 tested, 4.7% active; in the data active = activity change below about -50%; inconclusive = mostly about -30% to -49%
#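 Secreted IL-1B measured by AlphaLISA bead assay after 16 h compound exposure of THP-1 cells; compounds (final up to 57.5 uM) added 1 h before LPS (250 ng/mL) and ATP (1.25 mM) stimulation; lower signal means less secretion.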
# Starred values were filed as active, the others as inactive; ? = inconclusive; nt = not tested or not shown; [ ] = remark or other dose. Unless noted, calls follow the shape of the dose curve; as a rule, active = well fitted curve in the direction sought with a large enough effect; inconclusive = small, poorly fitted or top-dose-only effect, or another doubt; inactive = no such curve, though single readings can be large; an effect the other way counts as inactive or inconclusive. Unless noted, % is scaled to controls: 0 for no effect and ±100 for the full control effect.
SMILES,TDP1 cell CPT,HT1080NT lethal,HT1080 IDH1KD tx,TDP1 cell noCPT,12-LOX inh,IL-1B inflam inh
CC(C)(C)OC(=O)CNC(=O)c1[nH]cnc1C(=O)NCCCCCN,-19%,12%,18%,3%,1%,17
CC(C)(C)c1ccc(C(=O)Nc2ccc(CN3CCS(=O)(=O)CC3)cc2)cc1,16µM*,-4%,?,21µM*,178%,-60*
Cc1cc(C)cc(NC(=O)c2ccc3c(c2)N(C)C2CCCN2C3=O)c1 (stereo not given),nt,nt,nt,nt,16%,nt
O=C(NC[C@H]1OC[C@@H](NCc2ncc[nH]2)[C@@H]1O)Nc1ccccc1,nt,nt,nt,nt,69%[176 µM],nt
CC(C)N=c1scc(-c2cccs2)n1/N=C/c1ccc(O)c(O)c1O,13µM*,?,16µM*,13µM*,14µM*,-83*
COC(=O)/C=C1/SC(=NC(=O)c2ccccc2)NC1=O,?,13%,15%,21µM*,-6%,-3
COc1ccc2c(c1)[C@@]1(C)CCC[C@](C)(CO)C1CC2 (stereo not given in full),?,nt,nt,-30%,nt,nt
CCOc1cc(/C=C2\NC(=O)NC2=O)ccc1OCc1ccc(Cl)cc1Cl,nt,nt,nt,nt,-3%,nt
COc1ccccc1CNc1nc2cc(-c3ccccc3C)sc2c(=O)n1C,?,?,?,23µM*,-13%,-22
CC(c1ccco1)N(C(=O)c1ccccc1F)c1ccccn1 (stereo not given),11%,6%,14%,-7%,-10%,3
O=C(c1ccncc1)N1CCCC(CN2CCOCC2)CC1 (stereo not given),nt,nt,nt,nt,28%,nt
CC1CCN(CC(O)COc2ccc(-c3ccccc3)cc2)CC1 (stereo not given),?,?,-10%,18µM*,-4%,-29
O=C(C[C@@H]1C/C=C\C[C@H](NC(=O)OCC2c3ccccc3-c3ccccc32)C(=O)OC[C@@H]2CCCN2C1=O)N[C@@H](CO)Cc1ccccc1,18µM*,0%,2%,18µM*,-7%,15
Cc1ccccc1NC(=O)CSc1nc(N2CCCCC2)nc(N2CCCCC2)n1,?,-3%,5%,-15%,-12%,22
COc1cc(/C=C(/C#N)c2nc3ccccc3[nH]2)ccc1OCc1ccccc1,nt,nt,nt,nt,2%,nt
CCOC(=O)Cc1ccc(C(=O)/C=C/c2ccc(Cl)cc2)cc1,nt,nt,nt,nt,1%,nt
COc1ccc(CN(C)C(=O)c2ccccc2OCc2c(C)noc2C)c(OC)c1,-14%,-1%,-1%,-17%,12%,34
COc1ccc(CCNS(=O)(=O)c2cccc(C(=O)O)c2)cc1OC,21µM*,8%,8%,16µM*,?,13
COc1cc(Nc2ncnc3onc(-c4ccc(Cl)cc4)c23)cc(OC)c1,?,nt,nt,21µM*,-14%,nt
O=C(Oc1ccccc1/C=C\C(=O)c1cc2ccccc2o1)c1cccc(F)c1,5.2µM*,?,-29%,21µM*,-10%,-68*
CCn1c2ccccc2c2cc(CN3CCN(Cc4ccc(Br)cc4)CC3)ccc21,18µM*,nt,nt,15µM*,?,nt
COc1ccc(NC(=O)CN2C(=O)C(C)Oc3ccccc32)c(OC)c1 (stereo not given),-9%,8%,-25%,?,-25%,-10
CCCNC(=O)NC(=O)CN(Cc1ccc(C#N)cc1)C(C)C,nt,nt,nt,nt,-22%,nt
Cc1ccc(C(C)C)c(OCc2nnc3n2CCCCC3)c1,?,-6%,-16%,?,?,-28
COc1ccc(CC(=S)N2CCOCC2)cc1,?,13%,12%,18µM*,?,40
SMILES,TDP1 cell CPT,HT1080NT lethal,HT1080 IDH1KD tx,TDP1 cell noCPT,12-LOX inh,IL-1B inflam inh
CNC(=O)c1[nH]cnc1C(=O)N[C@@H](C)C(=O)OCc1ccccc1,?,1%,0%,-21%,2%,68
C[C@]12CC[C@@H]3c4ccc(O)cc4CC[C@H]3[C@@H]1CC[C@@H]2OC(=O)CCC(=O)O,0.73µM*,-34%,-8%,1%,?,3
CCN(C(=O)C1CCN(c2oc(-c3ccco3)nc2C#N)CC1)c1ccccc1,nt,nt,nt,nt,-26%,nt
Cc1nn(-c2ccccc2)c2c1C(O)n1c(nc3ccccc31)S2 (stereo not given),15µM*,5%,0%,16µM*,-24%,-86*
Cc1ccccc1-c1cncnc1N(C)Cc1ccco1,5%,nt,nt,-12%,-15%,nt
COc1ccccc1-n1c(SCC(=O)N2CCCc3ccccc32)nc2c(c1=O)SCC2,nt,nt,nt,nt,-21%,nt
O=C1N=C(N2CCN(c3ccccc3)CC2)S/C1=C\c1cn[nH]c1-c1ccccc1,21µM*,-9%,-2%,13µM*,-20%,-19
O=C(Cc1ccccc1)NCCSCc1ccccc1,-11%,13%,15%,-18%,-4%,-3
CCOC(=O)Cc1csc(NC(=O)/C=C\c2ccccc2)n1,?,-19%,-22%,?,-6%,-8
Cc1ccc(C(=O)N/N=C/c2ccc(N(C)C)cc2)cc1,nt,nt,nt,nt,49%,nt
COc1ccc(C(=O)Nc2cccc(OC)c2)cc1,-26%,-26%,-23%,?,7%,-13
COc1ccc2[nH]c(=O)c(CN(CCc3ccccc3)Cc3nnnn3CC3CCCO3)cc2c1 (stereo not given),6.5µM*,?,-7%[9.24 µM],29µM*,-15%,-17
COc1cccc(Cn2c(=O)c(-c3ccc(Cl)cc3)nc3cnc(N4CCNCC4)nc32)c1,5.8µM*,nt,nt,5.8µM*,-24%,nt
COc1ccc(/C=N/NC(=O)c2ccc(N(C)S(=O)(=O)c3ccccc3)cc2)cc1,?,-2%,-10%,23µM*,-4%,-22
CCC(C)NC(=O)C12CC3CC(CC(Cl)(C3)C1)C2 (stereo not given),nt,nt,nt,nt,27%,nt
COc1cc(/C=C/c2ccnc3ccccc23)cc(OC)c1OC,11µM*,nt,nt,11µM*,nt,nt
OC1(c2cccc(C(F)(F)F)c2)CCN(Cc2nnnn2CCc2ccccc2)CC1,23µM*,-24%,-16%,21µM*,52%,-7
COc1ccc(C2=C(C)C(=O)N(Cc3ccc(C(=O)Nc4ccc(F)cc4C)cc3)S2(=O)=O)cc1,3.3µM*,nt,nt,3.7µM*,-25%,nt
